About 83,000 compounds went through this panel and 20% of them were active in at least one assay; those are over-represented in the sample as a whole.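 Method: cells in 96-well plates; compound added at one concentration; 48 h incubation; percent growth measured; values under 10 scored active.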 Values without a mark were called inactive. Activity calls are given as the source filed them.
Experiments:
Experiment in all cases: NCI-60 one-dose screen, 48 h (100 = growth as untreated, 0 = no growth, -100 = all killed)
Settings in all cases: 10 µM unless noted
[1] = test system: NCI-H23 lung
[2] = test system: NCI-H226 lung
[3] = test system: NCI-H322M lung
[4] = test system: HOP-62 NSCLC
[5] = test system: NCI-H460 lung
[6] = test system: HOP-92 NSCLC
[7] = test system: NCI-H522 lung
[8] = test system: A549/ATCC NSCLC
[9] = test system: 786-0 renal
[10] = test system: COLO 205 colon
[11] = test system: DU-145 prostate
[12] = test system: K-562 leukemia
[13] = test system: MALME-3M melanoma
[14] = test system: MDA-MB-231 breast
[15] = test system: RXF 393 renal
[16] = test system: SF-268 CNS
[17] = test system: SF-295 CNS
[18] = test system: SF-539 CNS
[19] = test system: UACC-257 melanoma
[20] = test system: M14 melanoma

Structure (SMILES) | growth [1] | growth [2] | growth [3] | growth [4] | growth [5] | growth [6] | growth [7] | growth [8] | growth [9] | growth [10] | growth [11] | growth [12] | growth [13] | growth [14] | growth [15] | growth [16] | growth [17] | growth [18] | growth [19] | growth [20]
NC1=C(Cl)C(=O)c2ccc(S(N)(=O)=O)cc2C1=O | -49.8% (active) | -51% (active) | -97% (active) | -68.2% (active) | -65.8% (active) | -58.1% (active) | -84.1% (active) | -53.7% (active) | -29.8% (active) | -90.3% (active) | -90.1% (active) | -12.7% (active) | -96.1% (active) | -3.41% (active) | -99.2% (active) | -74.4% (active) | -86.1% (active) | -84.5% (active) | -95.3% (active) | -89.6% (active)
COC(=O)c1ccc2oc(NC(=O)c3ccc(Nc4ccc([N+](=O)[O-])cc4C)c([N+](=O)[O-])c3)nc2c1 | 95.9% | 92.1% | 101% | 107% | 101% | 101% | 94.4% | 100% | 99.8% | 107% | 108% | 104% | 100% | 105% | 103% | 97.9% | 98.8% | 96.1% | 103% | 110%
Cc1ncc(C(=O)Nc2ccc(CN3CCN(C)CC3)c(C(F)(F)F)c2)cc1C#Cc1cnc2cccnn12 | -38.4% (active) | -56.8% (active) | -1.83% (active) | 4.59% (active) | -53.1% (active) | -4.77% (active) | -18.9% (active) | -2.38% (active) | 1.06% (active) | -41.5% (active) | 5.5% (active) | 0.556% (active) | -72% (active) | -1.12% (active) | -58.1% (active) | -29.8% (active) | 8.94% (active) | -52.2% (active) | -2.41% (active) | -79.9% (active)
O=C(COc1ccc(/C=C2\COc3ccccc3C2=O)cc1)Nc1nccs1 | 79% | 99% | 104% | 94.6% | 102% | 64.9% | 56.5% | 98.3% | 89.3% | 127% | 107% | -8.33% (active) | 88.5% | 95.9% | 96.4% | 92.8% | 112% | 85.9% | 98.5% | 93.2%
COc1ccc(-n2nc(C)c3c(Nc4ccc(NC(=O)Nc5cc(C(F)(F)F)ccc5F)cc4)ncnc32)cc1 | 32.7% | 73.8% | 11% | -38.6% (active) | 13.7% | 32.9% | -12% (active) | 22.9% | 11.3% | 15.2% | 63.6% | 6.88% (active) | 38.9% | -9.99% (active) | -13.2% (active) | 42.6% | -32.1% (active) | 16.8% | 45% | -29.6% (active)
Cc1ccccc1COc1ccc(-c2ccnn2-c2ccc(Cl)cc2)cc1 | 76.6% | 70.3% | 96.9% | 49.3% | 58.3% | 74.2% | 29.1% | 49.6% | 82.8% | 71.2% | 88.1% | 13.7% | 67.2% | 84.2% | 60.3% | 80.5% | 53.1% | 71.8% | 75.7% | 39%
COc1cc2c(cc1-c1c(C)noc1C)ncc1nc(C3CCC(F)(F)CC3)n([C@H](C)COC(F)F)c12 | 60.1% | 51.1% | 42.6% | 36.9% | 56.4% | 32% | 30.3% | 40% | 46.9% | 25.1% | 71.4% | 30.5% | 67.5% | 44.1% | 55.8% | 67.4% | 49.3% | 34% | 34.9% | 45.9%
COc1cc(/C=C/c2cc(O)c3cc(C(C)=O)c(=O)oc3c2)cc2c1O[C@]1(C)CC[C@@H](O)C(C)(C)[C@H]1C2 | 52.1% | 76.4% | 67.6% | 50.4% | 23% | 33.2% | 67.7% | 52.2% | -1.22% (active) | 89.8% | 53.4% | 17.2% | 25.4% | 64.4% | -58.5% (active) | 35.8% | -63.3% (active) | -33.3% (active) | 36.5% | -49.4% (active)
CCOC(=O)c1c(C)oc2ncnc(N3CCN(C(=O)COc4ccc(SC)cc4)CC3)c12 | 93.9% | 83.3% | 99.3% | 86.4% | 98.7% | 78.9% | 74.9% | 90.2% | 95.8% | 98% | 99.6% | 82.4% | 105% | 88.6% | 99.7% | 92.7% | 88.2% | 93.5% | 95% | 97.9%
COc1ccc(/C=C/c2nc(-c3n[nH]c(=O)n3-c3ccccc3)c3ccccc3n2)cc1 | 94.8% | 93.5% | 93.7% | 95.8% | 100% | 101% | 85.6% | 99.9% | 94% | 105% | 102% | 95.7% | 94.3% | 94.5% | 101% | 97.3% | 99.6% | 101% | 106% | 94.1%
CC(C)(C)N1CCC1CN (stereo not given) | 104% | 111% | 118% | 108% | 109% | 108% | 135% | 104% | 96.4% | 138% | 118% | 135% | 147% | 116% | 155% | 100% | 115% | 91.8% | -6.55% (active) | 101%
COc1cc(CNc2oc(-c3ccccc3)c(-c3ccccc3)c2C#N)cc(CN2CCN(C)CC2)c1O | 73.1% | 88% | 89.2% | 79.2% | 33.4% | 43.9% | 71.5% | 56.8% | 67.2% | 54.3% | 59.9% | -9.86% (active) | 20.6% | 75.3% | 42.8% | 69.8% | 51.7% | 71.3% | -4.26% (active) | -62.2% (active)
COc1cc2c(cc1-c1c(C)noc1C)ncc1nc(C3CCCC3)n([C@H](C)COC(F)F)c12 | 53.7% | 48.1% | 46.6% | 32% | 51% | 20% | 22.6% | 31.6% | 45.9% | 23.9% | 67.7% | 23.5% | 71.1% | 44.6% | 48.6% | 62.6% | 50.3% | 38.5% | 32.1% | 40.9%
CC(O)CN1CC(O)=C(c2nc3ccccc3s2)C1=N (stereo not given) | 83% | 103% | 111% | 95.2% | 113% | 88.1% | 99.9% | 116% | 100% | 108% | 115% | 105% | 97.6% | 108% | 113% | 108% | 129% | 104% | 119% | 114%
N=C(N)c1ccc(-c2ccc(-c3ccc4ccccc4c3)s2)s1 | 5.5% (active) | 92.8% | 26.5% | 86.8% | -70.4% (active) | 28.8% | 15.3% | -36.3% (active) | -39.1% (active) | -40.8% (active) | -85.4% (active) | -47.2% (active) | 85.9% | -36.8% (active) | -55.1% (active) | -6.87% (active) | 22.3% | 73.8% | 77% | 39.7%
